Calls of active or inactive are those of the source. Rule for the calls: active = hit-call score of the fitted dose curve at least 0.9, where 1 is the maximum; inactive = score below 0.9.
Key:
[1] = ATG_E_Box_CIS: Attagene CIS-FACTORIAL HepG2 Assay for human Enhancer Box (E-box) (AID 2282936); conditions: HepG2 E-box cis-reporter transcription, actives raise or lower the signal
In short: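 In this cell-based setup, HepG2 cells bearing transfected promoter-driven reporter units were exposed to chemicals for 24 h; reporter transcripts were amplified, 6-FAM-labelled, cut with HpaI and sized by capillary electrophoresis.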

[2] = ATG_M_61_CIS: Attagene CIS-FACTORIAL HepG2 Assay for M61 Transcription Factor (Internal Marker) (AID 2282937); conditions: HepG2 Attagene CIS-FACTORIAL M61 internal marker reporter; actives raise or lower the signal
In short: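 Human liver HepG2, transient MRTU transfection (cis promoter elements), 24 h compound. Total RNA → oligo(dT) RT → PCR → FAM label → HpaI → CE. Internal background marker; bidirectional fitting, DMSO = baseline.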

[3] = ATG_EGR_CIS: Attagene CIS-FACTORIAL HepG2 Assay for human Early Growth Response 1 (EGR1) (AID 2282938); conditions: HepG2 Attagene CIS-FACTORIAL EGR reporter mRNA; actives raise or lower the signal
In short: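 Transient transfection of human HepG2 with multiple cis-regulated reporter units, chemical exposure 24 h, total RNA isolated. Reverse transcription, PCR, fluorescent labelling and capillary electrophoresis quantify reporter transcripts; activity fitted bidirectionally against DMSO.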

[4] = ATG_M_19_CIS: Attagene CIS-FACTORIAL HepG2 Assay for M19 Transcription Factor (Internal Marker) (AID 2282939); conditions: HepG2 Attagene CIS-FACTORIAL M19 internal marker reporter; actives raise or lower the signal
In short: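 Chemical-treated HepG2 (24 h) with MRTU constructs; reporter transcripts detected by fluorescent RT-PCR fragment analysis on capillary electrophoresis. Internal background marker, DMSO as baseline.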

[5] = ATG_Ets_CIS: Attagene CIS-FACTORIAL HepG2 Assay for human Erythroblast Transformation Specific (ETS) (AID 2282941); conditions: HepG2 ETS cis-reporter transcription, actives raise or lower the signal
In short: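 Cis-regulated reporter mRNA induction in HepG2 (transient transfection), 24 h exposure, RT-PCR plus capillary electrophoresis detection; DMSO serves as negative control and baseline.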

[6] = target: Hepatocyte nuclear factor 3-beta (Homo sapiens) (UniProt Q9Y261); test: ATG_FoxA2_CIS: Attagene CIS-FACTORIAL HepG2 Assay for human Forkhead box A2 (FOXA2) (AID 2282942); conditions: HepG2 cis-reporter transcription factor activity, 24 h; actives raise or lower the signal
In short: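 Transient MRTU transfection of HepG2 liver cells; 24 h treatment; total RNA → oligo(dT) RT → PCR → FAM primer extension → HpaI cut → CE. Bidirectional fit vs DMSO.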

[7] = ATG_FoxO_CIS: Attagene CIS-FACTORIAL HepG2 Assay for human Forkhead box O (FoxO) (AID 2282943); conditions: HepG2 Attagene cis-reporter, FoxO element, mRNA; actives raise or lower the signal
In short: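 HepG2 cells transiently transfected with cis-element-driven reporter units report endogenous FoxO activity. After 24 h chemical exposure, reporter mRNA quantified by RT-PCR, fluorescent labeling, HpaI digestion and capillary electrophoresis; bidirectional fit versus DMSO.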

[8] = ATG_GATA_CIS: Attagene CIS-FACTORIAL HepG2 Assay for human GATA Binding Protein (AID 2282944); conditions: HepG2 GATA cis-element reporter, Attagene multiplex mRNA; actives raise or lower the signal
In short: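 Transfected cis-reporter HepG2 cells were treated with chemicals for 24 hours. Total RNA was then converted to cDNA, amplified with reporter-specific primers and analysed by fluorescent capillary electrophoresis, using DMSO-treated wells as baseline.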

[9] = ATG_GLI_CIS: Attagene CIS-FACTORIAL HepG2 Assay for human Zinc Finger Protein GLI1 (AID 2282945); conditions: HepG2, Attagene cis-factorial reporter mRNA, GLI element; actives raise or lower the signal
In short: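 Transiently transfected HepG2 cells report endogenous transcription factor activity via cis-element-driven reporter units. After 24 h compound exposure, reporter mRNA was measured by RT-PCR with capillary electrophoresis; bidirectional fitting against DMSO baseline.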

[10] = target: Bile acid receptor (Homo sapiens) (UniProt Q96RI1); test: ATG_IR1_CIS: Attagene CIS-FACTORIAL HepG2 Assay for human Nuclear Receptor Subfamily 1 Group H Member 4 (NR1H4), IR1 submotif (AID 2282946); conditions: IR1 reporter transcription, actives raise or lower the signal
In short: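 Fluorescence of capillary-separated, HpaI-digested RT-PCR reporter products gave IR1-element mRNA induction in HepG2 cells 24 h after dosing. Endogenous transcription factors drove the cis-regulated reporters; activity was fitted bidirectionally against DMSO.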

[11] = ATG_GRE_CIS: Attagene CIS-FACTORIAL HepG2 Assay for human Glucocorticoid Response Elements (GRE) (AID 2282947); conditions: HepG2 GRE cis-reporter, Attagene multiplex mRNA; actives raise or lower the signal
In short: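 Fluorescence intensity of reporter-specific cDNA fragments, separated by capillary electrophoresis, provides the signal. Constructs carry cis-regulating promoters in transiently transfected HepG2 liver cells; 24 h incubation; fitting is bidirectional against DMSO.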

[12] = ATG_ISRE_CIS: Attagene CIS-FACTORIAL HepG2 Assay for human Interferon Regulatory Factor 1 (IRF1) binding to an Interferon-Stimulated Response Element (ISRE) (AID 2282948); conditions: HepG2 ISRE cis-reporter (Attagene), mRNA transcription readout; actives raise or lower the signal
In short: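 Multiplexed mRNA reporter readout in human liver HepG2 cells: cis-element-driven reporters transfected, compound added for 24 h, transcripts amplified, fluorescently labelled and sized by capillary electrophoresis; curve fitting bidirectional against DMSO.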

[13] = ATG_M_32_CIS: Attagene CIS-FACTORIAL HepG2 Assay for M32 Transcription Factor (Internal Marker) (AID 2282949); conditions: HepG2 Attagene cis-factorial M32 reporter, mRNA; actives raise or lower the signal;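 note: background control marker of the multiplexed CIS panel rather than a real target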
In short: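 HepG2 transfectants (cis-regulated reporter transcription units) dosed 24 h. Reporter mRNA by RT-PCR plus CE, analysed as gain or loss relative to DMSO.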

[14] = ATG_M_06_CIS: Attagene CIS-FACTORIAL HepG2 Assay for M06 Transcription Factor (Internal Marker) (AID 2282950); conditions: HepG2 Attagene CIS-FACTORIAL M06 internal marker reporter; actives raise or lower the signal
In short: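 Cells (HepG2, transiently carrying cis-driven reporter units) receive chemical for 24 h before RNA isolation. Reporter cDNA is PCR-amplified, FAM-labelled by primer extension, HpaI-digested and sized on a capillary analyser.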

[15] = target: Hypoxia-inducible factor 1-alpha (Homo sapiens) (UniProt Q16665); test: ATG_HIF1a_CIS: Attagene CIS-FACTORIAL HepG2 Assay for human Hypoxia Inducible Factor 1 (HIF1A) (AID 2282951); conditions: HepG2 Attagene cis-factorial HIF1a reporter transcription; actives raise or lower the signal
In short: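 Transient MRTU transfection of human HepG2 liver cells, 24 h compound treatment, then total RNA isolation, oligo(dT) reverse transcription, PCR amplification, fluorescent labelling and capillary electrophoresis of reporter fragments. Gain or loss relative to DMSO.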

[16] = target: Hepatocyte nuclear factor 6 (Homo sapiens) (UniProt Q9UBC0); test: ATG_HNF6_CIS: Attagene CIS-FACTORIAL HepG2 Assay for human Hepatocyte Nuclear Factor 6 (HNF6) (AID 2282952); conditions: HepG2 Attagene cis-factorial HNF6 reporter transcription; actives raise or lower the signal
In short: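 Activity values derive from bidirectional fitting against DMSO of reporter mRNA levels, measured by capillary electrophoresis of labelled RT-PCR products from HepG2 cells exposed 24 h.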

[17] = target: Heat shock factor protein 1 (Homo sapiens) (UniProt Q00613); test: ATG_HSE_CIS: Attagene CIS-FACTORIAL HepG2 Assay for human Heat Shock Transcription Factor 1 (HSE) (AID 2282953); conditions: HepG2 HSE cis-reporter, Attagene RNA transcription; actives raise or lower the signal
In short: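 Liver-derived HepG2 cells carry transiently introduced multiple reporter units governed by cis promoters. Reporter RNA measured 24 h post-dose through reverse transcription, PCR amplification, fluorescent labelling and capillary electrophoresis, normalised to DMSO.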

[18] = ATG_MRE_CIS: Attagene CIS-FACTORIAL HepG2 Assay for human Metal Responsive Element (MRE) (AID 2282954); conditions: HepG2 MRE cis-reporter transcription, Attagene multiplex; actives raise or lower the signal
In short: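 Measured here is mRNA induction from an MRE cis-element reporter in HepG2 after 24 h, quantified by fluorescence of labelled RT-PCR products on capillary electrophoresis; gain- and loss-of-signal fits use DMSO as baseline.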

[19] = ATG_PBREM_CIS: Attagene CIS-FACTORIAL HepG2 Assay for human Phenobarbital-responsive Enhancer Module (PBREM) (AID 2282955); conditions: HepG2 PBREM cis-reporter, Attagene multiplexed transcription; actives raise or lower the signal
In short: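 Endogenous transcription factors in human liver HepG2 cells drive a PBREM cis-element reporter, whose transcript level after 24 h treatment is quantified by RT-PCR with capillary electrophoresis; activity fitted in both directions against DMSO.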

Measured: AC50

Chain of Hypoxia-inducible factor 1-alpha (Homo sapiens) (Q16665 whole entry, looked up, the tested form may be a part): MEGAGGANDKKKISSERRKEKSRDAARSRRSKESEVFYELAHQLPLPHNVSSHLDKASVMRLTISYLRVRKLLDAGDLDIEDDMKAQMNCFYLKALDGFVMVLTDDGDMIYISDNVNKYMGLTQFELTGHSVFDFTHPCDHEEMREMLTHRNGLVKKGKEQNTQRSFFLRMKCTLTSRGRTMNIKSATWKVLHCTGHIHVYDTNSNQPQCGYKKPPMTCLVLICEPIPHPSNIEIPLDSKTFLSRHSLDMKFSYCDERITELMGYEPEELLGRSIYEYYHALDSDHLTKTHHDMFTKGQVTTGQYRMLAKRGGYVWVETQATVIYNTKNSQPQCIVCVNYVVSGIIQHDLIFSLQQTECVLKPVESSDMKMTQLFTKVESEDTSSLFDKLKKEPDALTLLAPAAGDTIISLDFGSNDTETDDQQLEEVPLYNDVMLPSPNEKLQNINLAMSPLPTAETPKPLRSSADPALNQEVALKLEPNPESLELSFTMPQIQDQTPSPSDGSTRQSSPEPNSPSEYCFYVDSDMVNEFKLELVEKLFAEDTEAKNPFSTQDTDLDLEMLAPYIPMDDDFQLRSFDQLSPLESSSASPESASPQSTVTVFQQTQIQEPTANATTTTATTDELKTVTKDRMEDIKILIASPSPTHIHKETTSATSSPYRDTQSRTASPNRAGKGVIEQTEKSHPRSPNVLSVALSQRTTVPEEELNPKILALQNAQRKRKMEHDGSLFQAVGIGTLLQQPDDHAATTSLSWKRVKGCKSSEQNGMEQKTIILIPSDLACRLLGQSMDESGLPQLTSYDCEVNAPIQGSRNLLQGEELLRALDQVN
Chain of Heat shock factor protein 1 (Homo sapiens) (Q00613 whole entry, looked up): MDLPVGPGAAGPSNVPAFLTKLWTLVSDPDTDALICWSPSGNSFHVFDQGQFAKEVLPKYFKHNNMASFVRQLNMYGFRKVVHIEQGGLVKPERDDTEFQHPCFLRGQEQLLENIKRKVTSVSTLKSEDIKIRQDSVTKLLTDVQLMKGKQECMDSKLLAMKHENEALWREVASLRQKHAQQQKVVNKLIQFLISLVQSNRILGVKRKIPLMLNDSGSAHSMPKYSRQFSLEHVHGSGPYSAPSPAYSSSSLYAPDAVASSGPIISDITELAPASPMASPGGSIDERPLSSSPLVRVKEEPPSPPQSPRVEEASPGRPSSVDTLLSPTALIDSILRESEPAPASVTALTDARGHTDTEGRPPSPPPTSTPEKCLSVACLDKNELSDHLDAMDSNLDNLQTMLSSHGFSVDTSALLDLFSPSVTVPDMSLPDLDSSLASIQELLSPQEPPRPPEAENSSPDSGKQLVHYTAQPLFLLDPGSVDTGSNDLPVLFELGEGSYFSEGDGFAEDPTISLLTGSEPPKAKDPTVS
Chain of Hepatocyte nuclear factor 3-beta (Homo sapiens) (Q9Y261 whole entry, looked up): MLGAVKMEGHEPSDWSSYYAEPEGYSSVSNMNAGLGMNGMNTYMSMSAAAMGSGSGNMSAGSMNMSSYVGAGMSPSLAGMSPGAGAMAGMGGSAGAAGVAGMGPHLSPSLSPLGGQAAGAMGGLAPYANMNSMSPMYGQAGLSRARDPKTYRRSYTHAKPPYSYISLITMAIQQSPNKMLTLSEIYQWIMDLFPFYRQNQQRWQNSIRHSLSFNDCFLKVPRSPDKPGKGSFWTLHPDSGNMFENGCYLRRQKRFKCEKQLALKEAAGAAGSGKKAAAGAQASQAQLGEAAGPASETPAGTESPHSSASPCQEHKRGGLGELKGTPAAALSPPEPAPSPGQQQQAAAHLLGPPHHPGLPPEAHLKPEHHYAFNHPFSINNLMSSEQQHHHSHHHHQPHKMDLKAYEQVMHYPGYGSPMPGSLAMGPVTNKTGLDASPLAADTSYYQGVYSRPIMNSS
Chain of Bile acid receptor (Homo sapiens) (Q96RI1 whole entry, looked up): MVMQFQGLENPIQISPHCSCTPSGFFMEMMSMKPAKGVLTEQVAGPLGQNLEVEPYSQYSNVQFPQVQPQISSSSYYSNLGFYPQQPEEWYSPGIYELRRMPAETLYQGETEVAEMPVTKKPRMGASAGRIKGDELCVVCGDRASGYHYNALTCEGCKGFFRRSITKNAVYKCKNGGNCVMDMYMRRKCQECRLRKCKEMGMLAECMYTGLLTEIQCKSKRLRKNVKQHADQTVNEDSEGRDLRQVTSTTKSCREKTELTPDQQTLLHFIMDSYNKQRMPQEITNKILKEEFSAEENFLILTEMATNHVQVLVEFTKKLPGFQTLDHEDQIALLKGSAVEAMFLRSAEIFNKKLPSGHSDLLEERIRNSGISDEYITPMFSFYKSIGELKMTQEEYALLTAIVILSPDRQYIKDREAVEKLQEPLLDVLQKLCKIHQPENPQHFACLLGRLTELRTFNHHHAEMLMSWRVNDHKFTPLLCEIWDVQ
Chain of Hepatocyte nuclear factor 6 (Homo sapiens) (Q9UBC0 whole entry, looked up): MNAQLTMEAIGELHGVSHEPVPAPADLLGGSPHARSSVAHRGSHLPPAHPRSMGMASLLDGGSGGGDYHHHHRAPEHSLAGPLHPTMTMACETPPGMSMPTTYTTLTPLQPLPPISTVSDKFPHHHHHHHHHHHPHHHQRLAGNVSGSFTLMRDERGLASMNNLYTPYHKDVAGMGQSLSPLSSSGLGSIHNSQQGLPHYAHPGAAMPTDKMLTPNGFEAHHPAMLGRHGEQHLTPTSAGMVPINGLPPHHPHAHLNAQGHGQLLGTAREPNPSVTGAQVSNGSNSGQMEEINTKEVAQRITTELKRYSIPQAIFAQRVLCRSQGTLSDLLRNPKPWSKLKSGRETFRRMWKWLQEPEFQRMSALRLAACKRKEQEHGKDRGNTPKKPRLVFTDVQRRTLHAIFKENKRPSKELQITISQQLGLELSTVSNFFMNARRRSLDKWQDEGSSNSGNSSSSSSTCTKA

CCCCCc1ccco1
active: [3] 108 µM | [10] 105 µM | [17] 115 µM
inactive: [1] | [2] | [4] | [5] | [6] | [7] | [8] | [9] | [11] | [12] | [13] | [14] | [15] | [16] | [18] | [19]

COc1cc(Cl)c(OC)cc1N
inactive: [1] | [2] | [3] | [4] | [5] | [6] | [7] | [8] | [9] | [10] | [11] | [12] | [14] | [15] | [16] | [17] | [18]

CCCCCCCCSCCO
active: [10] 151 µM | [18] 153 µM
inactive: [1] | [2] | [3] | [4] | [5] | [6] | [7] | [8] | [9] | [11] | [12] | [14] | [15] | [16] | [17] | [19]

CCC1CCCCC1
inactive: [1] | [2] | [3] | [4] | [5] | [6] | [7] | [8] | [9] | [10] | [11] | [12] | [13] | [14] | [15] | [16] | [17] | [18] | [19]
